# Many of the other results were omitted from the sample, so hits are more common in it than they were.
# Giardia FBPA inh – Giardia lamblia aldolase inhibition | A8B2U2 | purified Giardia FBPA | Potency, µM (doses to about 59.6 µM), inactives show top-dose activity, negative = inhibition, most hits filed as inhibitors | actives 0.71% (n = 290,000) | AID 2451; also: potency is read from the fitted curve at half-maximal effect; % is scaled to controls: 0 for no effect and ±100 for the full control effect; nearly all actives have a fitted effect of over 55% in size
# Target sequence (A8B2U2 whole entry, looked up): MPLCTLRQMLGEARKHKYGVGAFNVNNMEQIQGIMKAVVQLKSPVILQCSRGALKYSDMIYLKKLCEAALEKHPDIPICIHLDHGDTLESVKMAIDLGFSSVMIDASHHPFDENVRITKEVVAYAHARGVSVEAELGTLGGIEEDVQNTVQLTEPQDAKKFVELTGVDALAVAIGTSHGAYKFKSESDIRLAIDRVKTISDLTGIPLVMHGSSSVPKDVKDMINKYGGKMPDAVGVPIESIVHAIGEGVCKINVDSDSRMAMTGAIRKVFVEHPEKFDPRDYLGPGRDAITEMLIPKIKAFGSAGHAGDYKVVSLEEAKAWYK
#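 Giardia FBPA (40 nM reagent) was preincubated 10 min at RT with compound (up to 57.5 uM final), then substrate plus GAPDH/TPI/NAD/arsenate coupling system with diaphorase/resazurin was added; resorufin fluorescence (525/598 nm) was read after 20 min.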
# Shiga inhibitor – inhibitors of Shiga toxin in Vero cells | actives 9.2% (n = 290,000) | Vero cells, Shiga toxin protein synthesis inhibition reporter | inhibition, % at 38.7 µM | AID 2315; in the data active = inhibition mostly above about 28%, no sharp cut-off; inactive = mostly below about 43%; also: 0% is about no effect
# LmPK inhibitor – inhibitors of Leishmania mexicana pyruvate kinase; Potency, µM (series often up to 57.5 µM), inactives show at the highest dose activity change, negative = inhibition, usual class: inhibitors; actives 0.37% (n = 290,000); purified LmPK, Kinase-Glo ATP luminescence, 1 h; Q27686; also: potency is read from the fitted curve at half-maximal effect; % is scaled to controls: 0 for no effect and ±100 for the full control effect
#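 In 50 mM imidazole pH 7.2 with 7 mM MgCl2, LmPK (0.1 nM) turned over PEP (0.5 mM) and ADP (0.1 mM) for 1 h at room temperature. Luciferase read-out of ATP.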
# TbPYK inhibitor – blocks Trypanosoma brucei pyruvate kinase; Q57TT1; TbPYK enzyme, Kinase-Glo Plus ATP luminescence, 45 min; Potency, µM (highest dose often 76.8 µM), without a hit: top-dose activity, negative = inhibition, hits mostly inhibitors; actives 0.12% (n = 410,000); also: potency is read from the fitted curve at half-maximal effect; % is scaled to controls: 0 for no effect and ±100 for the full control effect; nearly all actives have a fitted effect of over 50% in size
#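 Glycolytic pyruvate kinase of T. brucei was incubated with substrate, test compound and 130 uM ADP for 45 minutes at room temperature. Luminescent Kinase-Glo Plus signal was measured after 10 minutes.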
# Cycloheximide cs – counter-screen for Shiga toxin inhibitors: cycloheximide protein synthesis inhibition; cell reporter, cycloheximide protein synthesis inhibition counterscreen; max response, %; actives 12% (n = 300,000); AID 2314; in the data active = max response mostly above about 13%, no sharp cut-off; inactive = mostly below about 14%; also: read at 38.3 µM for the half of the compounds with a filed dose; 0% is about no effect
# Sm TGR block – inhibitors of Schistosoma mansoni thioredoxin glutathione reductase. purified TGR, DTNB reduction, TNB absorbance 405 nm. Potency, µM (series often up to 114 µM), inactives show at the highest dose activity change, negative = inhibition, most hits filed as inhibitors. actives 3% (n = 360,000). AID 485364; also: potency is read from the fitted curve at half-maximal effect; % is scaled to controls: 0 for no effect and ±100 for the full control effect; nearly all actives have a fitted effect of over 60% in size
#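 Kinetic colorimetric format: TGR-catalysed, NADPH-driven DTNB reduction monitored via TNB absorbance. Enzyme dispensed at 20 nM; compound exposure 15 min at room temperature before reaction start.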
# * = called active by the depositor; ? = inconclusive; nt = no result given; [ ] = another dose, or the depositor's remark. Unless noted, calls follow the shape of the dose curve; as a rule, active = well fitted curve in the direction sought with a large enough effect; inconclusive = small, poorly fitted or top-dose-only effect, or another doubt; inactive = no such curve, though single readings can be large; an effect the other way counts as inactive or inconclusive.
SMILES,Giardia FBPA inh,Shiga inhibitor,LmPK inhibitor,TbPYK inhibitor,Cycloheximide cs,Sm TGR block
CC(=O)N/C(=N/c1nc(C)cc(C)n1)Nc1ccc(NC(C)=O)cc1,-23%,-10,1%,-1%,1,2%
O=C(COC(=O)c1ccccc1SCC(=O)N1CCCC1)NC1CCCCC1,nt,nt,nt,-3%,nt,-1%
CCOC(=O)c1c(C)[nH]c(C)c1S(=O)(=O)N1CCC(C(=O)N2CCN(c3cccc(C)c3C)CC2)CC1,nt,nt,nt,4%,nt,2%
CCSC1=N/C(=C\c2cccnc2)C(=O)N1c1ccccc1,2%,-11,1%,2%,-2,4%
COc1cccc(-c2nn(Cc3ccccc3)cc2C(=O)O)c1,1%,25,5%,0%,3,2%
CC(NC(=O)CCC(=O)c1ccccc1)c1ccc(F)cc1 (configuration not stated),nt,nt,nt,2%,nt,-2%
Cc1cc2nc(-c3ccc(SCC(=O)Nc4ccc(S(=O)(=O)NC5CC5)cc4)nc3)[nH]c2cc1C,2%,70*,-13%,-7%,46*,-1%
CN(C)c1ccc(/C=C/C(=O)c2ccc3c(c2)OCO3)cc1,nt,nt,nt,-24%,nt,-8%
O=C(O)C1C2C=CC(C2)C1C(=O)Nc1ccc2c(c1)OCCO2 (configuration not stated),5%,113*,0%,-2%,80*,-3%
Cc1nc(NC(=O)c2csc3ccccc23)sc1C,-11%,123*,-1%,-4%,39*,0%
C=CCn1c(-c2cc(-c3ccc(C)cc3)nc3ccccc23)n[nH]c1=S,2%,13,7%,-31%,13,5%
CCc1ccc(-c2nc(CS(=O)CC(=O)NCCc3ccccc3)c(C)o2)cc1 (configuration not stated),nt,43,9%,0%,21*,10µM*
CN(CC1COc2ccccc2O1)C(=O)c1cc(COc2c(F)cccc2F)on1 (configuration not stated),nt,13,-2%,-2%,6,-15%
COc1cccc(C(=O)Nc2ccncc2)c1,1%,25,-29%,nt,8,-4%
COc1ccc(/C=C/c2cc(OC)cc(=O)o2)cc1,4%,86*,nt,nt,49*,nt
O=C(C=C=Nc1ccccc1)C(=O)N=C=Cc1ccccc1,-17%,72*,2%,-5%,24*,?
CC1=C(C(=O)Nc2ccccc2)C(c2ccncc2)n2nc(SCc3ccccc3)nc2N1 (configuration not stated),nt,nt,nt,-2%,nt,0%
O=C(NCCCN1CCCC1=O)c1ccc(NS(=O)(=O)c2ccccc2)cc1,nt,nt,nt,-1%,nt,-7%
CC(NC(=O)c1ccccc1NS(=O)(=O)c1ccc(CCC(=O)O)cc1)c1ccccc1 (configuration not stated),nt,-3,4%,4%,-3,-2%
Cc1cc(C)c(NC(=O)c2sc3nc(C)cc(C)c3c2NC(=O)c2ccccc2)c(C)c1,nt,nt,nt,-3%,nt,-2%
Cn1cnc2cc(NCc3ccccc3O)ccc21,-5%,114*,-2%,-2%,61*,-3%
COc1ccc(NC(=O)CCCCC(=O)Nc2ccc(OC)cc2)cc1,5%,nt,0%,-3%,1,-3%
CCOC(=O)C(C)n1nc(/C=C/c2ccc(OC)cc2)ccc1=O (configuration not stated),-8%,7,0%,1%,8,-2%
CC(/C=N/NC(=O)c1ccc(Br)cc1)=C\c1ccccc1,-1%,35,4%,-4%,13,-7%
COc1cc(C(=O)NCC(=O)NCC2COc3ccccc3O2)cc(OC)c1OC (configuration not stated),nt,nt,nt,3%,nt,-4%
SMILES,Giardia FBPA inh,Shiga inhibitor,LmPK inhibitor,TbPYK inhibitor,Cycloheximide cs,Sm TGR block
Cc1cccc(/C=N/NC(=O)c2cc(Br)ccc2O)n1,?,48*,3%,5%,32*,-11%
Cc1cc(Nc2cccc(Br)c2)n2c(nc3ccccc32)c1C#N,nt,nt,nt,10%,nt,0%
CSc1ccc(-c2cc(=O)c3ccccc3o2)cc1,-5%,34*,-3%,-1%,40*,0%
CC1CCN(C(=O)CSCc2ccc(Cl)cc2)CC1,3%,31,1%,-2%,35*,2%
Cc1ccc(C(c2nnnn2CCc2ccccc2)N2CCC(C)CC2)cc1 (configuration not stated),-17%,21,3%,3%,15*,0%
O=C(c1ccco1)c1coc2c1cc(O)c1ccccc12,?,100*,-3%,-5%,32*,nt

# Assay outcomes as filed in PubChem BioAssay.
